From PubChem BioAssay (EPA / NIEHS)
Inconclusive results are not listed. Active and inactive are the calls of the source. How the source made its calls: active means hit-call score of the fitted dose curve at least 0.9, where 1 is the maximum; inconclusive means response in the unintended direction; inactive means score below 0.9.

The compounds below were run against rat Glutamate, AMPA Site (AMPA), Gria1 (gene 50592) (UniProt P19490) (assay: NVS_LGIC_rAMPA: NovaScreen (NVS) Ligand-Gated Ion Channel Assay for rat Glutamate, AMPA Site (AMPA) (AID 2283324)).
Chain of rat Glutamate, AMPA Site (AMPA), Gria1 (gene 50592) (P19490 whole entry, looked up): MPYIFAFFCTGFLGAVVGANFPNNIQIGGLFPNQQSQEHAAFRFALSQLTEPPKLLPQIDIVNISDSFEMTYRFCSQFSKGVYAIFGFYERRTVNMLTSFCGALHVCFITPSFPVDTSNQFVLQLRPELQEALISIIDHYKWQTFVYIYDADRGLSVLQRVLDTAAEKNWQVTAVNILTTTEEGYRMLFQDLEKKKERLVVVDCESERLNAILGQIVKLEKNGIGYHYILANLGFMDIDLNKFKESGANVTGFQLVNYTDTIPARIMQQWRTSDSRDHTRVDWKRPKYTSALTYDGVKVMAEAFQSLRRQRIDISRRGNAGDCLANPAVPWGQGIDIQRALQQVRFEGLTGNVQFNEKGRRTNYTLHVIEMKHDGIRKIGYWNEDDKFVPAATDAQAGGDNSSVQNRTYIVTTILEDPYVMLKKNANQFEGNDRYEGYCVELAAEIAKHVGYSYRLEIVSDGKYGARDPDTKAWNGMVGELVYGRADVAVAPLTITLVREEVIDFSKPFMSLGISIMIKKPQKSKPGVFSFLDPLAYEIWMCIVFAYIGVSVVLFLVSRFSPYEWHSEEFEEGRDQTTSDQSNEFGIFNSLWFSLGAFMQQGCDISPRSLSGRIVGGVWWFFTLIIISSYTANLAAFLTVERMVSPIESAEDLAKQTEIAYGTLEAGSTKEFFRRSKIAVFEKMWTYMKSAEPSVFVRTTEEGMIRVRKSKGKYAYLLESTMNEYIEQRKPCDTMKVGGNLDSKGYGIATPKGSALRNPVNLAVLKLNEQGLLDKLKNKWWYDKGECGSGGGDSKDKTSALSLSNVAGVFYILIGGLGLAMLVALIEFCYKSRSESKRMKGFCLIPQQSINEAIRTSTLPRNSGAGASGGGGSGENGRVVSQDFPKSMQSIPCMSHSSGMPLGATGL
Procedure, shortened: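 Screening at 25 uM in duplicate preceded concentration series reaching 50 uM for qualifying compounds. Radioligand displacement on rat forebrain membranes, 1 h, filter-based scintillation readout; reduced binding relative to DMSO.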

SMILES | outcome
CON=C(C(=O)OC)c1ccccc1CON=C(C)c1cccc(C(F)(F)F)c1 | inactive
CN(C)[C@@H]1C(=O)C(C(N)=O)=C(O)[C@@]2(O)C(=O)C3=C(O)c4c(O)cccc4[C@@](C)(O)[C@H]3[C@H](O)[C@@H]12 | inactive
S=C1NCCN1 | inactive

Each compound was assayed against rat Thyrotropin Releasing Hormone Receptor (TRH), Trhr (gene 25570) (UniProt Q01717) (assay: NVS_GPCR_rTRH: NovaScreen (NVS) G Protein-Coupled Receptor Assay for rat Thyrotropin Releasing Hormone Receptor (TRH) (AID 2283329);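 further: hit means lower bound tracer signal versus DMSO baseline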).
Chain of rat Thyrotropin Releasing Hormone Receptor (TRH), Trhr (gene 25570) (Q01717 whole entry, looked up): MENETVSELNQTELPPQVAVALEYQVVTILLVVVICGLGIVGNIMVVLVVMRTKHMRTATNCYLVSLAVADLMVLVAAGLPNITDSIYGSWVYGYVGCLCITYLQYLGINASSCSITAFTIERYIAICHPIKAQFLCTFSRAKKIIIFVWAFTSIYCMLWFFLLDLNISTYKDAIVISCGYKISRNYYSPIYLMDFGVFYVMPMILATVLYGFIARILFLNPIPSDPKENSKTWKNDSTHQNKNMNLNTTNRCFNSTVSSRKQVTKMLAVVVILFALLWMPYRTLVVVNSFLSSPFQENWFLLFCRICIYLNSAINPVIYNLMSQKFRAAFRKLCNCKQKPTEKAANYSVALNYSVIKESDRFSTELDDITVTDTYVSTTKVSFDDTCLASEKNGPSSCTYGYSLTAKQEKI
Procedure, shortened: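 Rat forebrain membrane prep, radioligand displacement, filter scintillation readout at 4 h. Single conc 25 uM, duplicate; actives retested as concentration series. DMSO = negative control/baseline.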

SMILES | outcome
C#CC(C)(C)NC(=O)c1cc(Cl)cc(Cl)c1 | inactive
O=[N+]([O-])c1cc(C(F)(F)F)c(Cl)c([N+](=O)[O-])c1Nc1ncc(C(F)(F)F)cc1Cl | inactive
CCC(CC)Nc1c([N+](=O)[O-])cc(C)c(C)c1[N+](=O)[O-] | inactive
CON=C(C(=O)OC)c1ccccc1CON=C(C)c1cccc(C(F)(F)F)c1 | inactive
CCc1cnc(C2=NC(C)(C(C)C)C(=O)N2)c(C(=O)O)c1 (stereo not given) | inactive

Each compound was assayed against human Peripheral-type Benzodiazepine Receptor (PBR), TSPO (gene 706) (UniProt P30536) (assay: NVS_MP_hPBR: NovaScreen (NVS) Membrane Protein Assay for human Peripheral-type Benzodiazepine Receptor (PBR) (AID 2283331);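 further: hits reduce radioligand binding relative to DMSO baseline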).
Chain of human Peripheral-type Benzodiazepine Receptor (PBR), TSPO (gene 706) (P30536 whole entry, looked up): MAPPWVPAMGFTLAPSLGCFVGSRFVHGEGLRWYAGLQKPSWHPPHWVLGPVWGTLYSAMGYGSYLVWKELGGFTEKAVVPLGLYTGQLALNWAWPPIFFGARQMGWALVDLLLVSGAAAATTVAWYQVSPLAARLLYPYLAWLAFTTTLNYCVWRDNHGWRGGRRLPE
Procedure, shortened: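 Using human colon-derived membranes, this one-endpoint binding test reads radioligand loss by scintillation after 1 h. Screening started at 25 uM in duplicate, with positive and negative controls on every plate, and actives moved to dose series.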

SMILES | outcome | AC50
CCCCN(CC)c1c([N+](=O)[O-])cc(C(F)(F)F)cc1[N+](=O)[O-] | inactive | 
C#CC(C)(C)NC(=O)c1cc(Cl)cc(Cl)c1 |  | 1.47 µM (active)
CCOP(=S)(OCC)SCCSCC | inactive | 
CCOP(=S)(OCC)Oc1ccc([N+](=O)[O-])cc1 | inactive | 
CNC(=O)ON=C(C)SC | inactive | 
CC(C)[C@H](C(=O)O[C@H](C#N)c1cccc(Oc2ccccc2)c1)c1ccc(Cl)cc1 | inactive | 
C=C(C)[C@H]1Cc2c(ccc3c2O[C@@H]2COc4cc(OC)c(OC)cc4[C@@H]2C3=O)O1 | inactive | 
CCC(CC)Nc1c([N+](=O)[O-])cc(C)c(C)c1[N+](=O)[O-] | inactive | 
CCCSP(=O)(OCC)Oc1ccc(Br)cc1Cl (stereo not given) |  | 3.16 µM (active)
CCC(=NOC/C=C/Cl)C1=C(O)CC(C2CCOCC2)CC1=O (stereo not given) | inactive | 
COP(=O)(NC(C)=O)SC (stereo not given) | inactive | 
CNc1cnn(-c2cccc(C(F)(F)F)c2)c(=O)c1Cl |  | 5.75 µM (active)
CON=C(C(=O)OC)c1ccccc1CON=C(C)c1cccc(C(F)(F)F)c1 |  | 1.06 µM (active)
C#CCC1=C(C)C(OC(=O)C2C(C=C(C)C)C2(C)C)CC1=O (stereo not given) | inactive | 
CC1(C(=O)Nc2ccc(O)c(Cl)c2Cl)CCCCC1 |  | 1.78 µM (active)
CCOP(=S)(Oc1cnc(C(C)(C)C)nc1)OC(C)C (stereo not given) | inactive | 
CCOP(=S)(OCC)Oc1cc(C)nc(C(C)C)n1 | inactive | 
CN(C)[C@@H]1C(=O)C(C(N)=O)=C(O)[C@@]2(O)C(=O)C3=C(O)c4c(O)cccc4[C@@](C)(O)[C@H]3[C@H](O)[C@@H]12 |  | 12.9 µM (active)
S=C1NCCN1 | inactive | 
CCCSP(=O)(OCC)SCCC |  | 17.7 µM (active)
CC(COc1ccc(Oc2ccccc2)cc1)Oc1ccccn1 (stereo not given) | inactive | 
CCOP(=O)(OCC)Oc1cc(C)nc(C(C)C)n1 | inactive | 
